The supplement of paper PMC3334620
Whole data set: some 33,000 sequences, median “E-score (-0.5 to 0.5)” near -0.011, cut for the highest 2% near 0.28. What follows is part of a selection rich in the highest values, with near analogues and random picks from the rest.

molecular target: T1, Gcr1 (UniProt P07261); assay: PBM E-score (8-mer binding enrichment) (E-score (-0.5 to 0.5)); higher = stronger / more preferred TF binding; conditions: protein concentration: 100 nM; construct: GST-full length
T1 sequence: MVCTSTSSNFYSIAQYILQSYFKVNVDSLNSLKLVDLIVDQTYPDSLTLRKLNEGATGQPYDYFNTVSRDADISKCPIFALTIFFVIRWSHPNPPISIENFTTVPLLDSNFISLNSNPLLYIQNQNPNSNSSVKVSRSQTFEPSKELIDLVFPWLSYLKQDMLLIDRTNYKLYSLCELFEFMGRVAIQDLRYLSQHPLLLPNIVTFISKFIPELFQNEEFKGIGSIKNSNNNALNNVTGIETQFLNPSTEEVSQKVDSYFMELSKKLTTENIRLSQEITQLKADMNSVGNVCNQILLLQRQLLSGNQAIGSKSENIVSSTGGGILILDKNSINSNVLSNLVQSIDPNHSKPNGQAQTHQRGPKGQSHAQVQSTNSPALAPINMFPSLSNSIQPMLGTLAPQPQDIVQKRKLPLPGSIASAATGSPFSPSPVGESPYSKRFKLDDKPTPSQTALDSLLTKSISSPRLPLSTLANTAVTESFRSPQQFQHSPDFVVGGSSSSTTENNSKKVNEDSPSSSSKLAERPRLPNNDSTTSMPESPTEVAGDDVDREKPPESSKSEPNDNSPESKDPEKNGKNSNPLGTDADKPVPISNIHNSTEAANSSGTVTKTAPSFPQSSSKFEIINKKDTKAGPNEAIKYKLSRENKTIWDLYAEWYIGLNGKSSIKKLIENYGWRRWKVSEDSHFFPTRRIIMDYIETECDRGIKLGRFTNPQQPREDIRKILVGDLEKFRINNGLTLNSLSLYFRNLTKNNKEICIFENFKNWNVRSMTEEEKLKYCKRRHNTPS
Procedure: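 Universal 'all 10-mer' protein binding microarrays (Agilent AMADID 015681) probed with GST-tagged S. cerevisiae TFs (full-length or DBD) made by in vitro transcription/translation (PURExpress), about 100-200 nM. Bound TF was detected with fluorescent anti-GST. Each ungapped 8-mer (which stands for itself and its reverse complement) is scored by the PBM enrichment score (E-score), a modified Wilcoxon-Mann-Whitney statistic from -0.5 to +0.5, computed with the Universal PBM Analysis Suite. Scale: above 0.35 generally sequence-specific binding.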

Sequence	PBM E-score
AGGCGCCA	0.268
AAATCAAA	0.0655
AGAACCCC	0.0794
ACGGCACC	0.142
ACGCTGCA	0.0243
AGGCTGCC	0.382
CCGGCATA	0.0787
AAGATGCC	0.31
AATACAGT	-0.0143
CACTGGAC	0.0576
AGGTATCC	0.28
CAGCTTGC	-0.267
CCGGCTTC	0.358
ATAATTAA	0.134
ATGTGAAA	-0.0826
CCCGCTTA	0.161
CGGAACCG	0.18
CGGGATGC	0.332
CATTCCAA	0.0418
AATAGACT	0.0888
AGGAAGCA	0.13
CCCTTGCA	-0.097
AATACTGG	0.369

Sequence	PBM E-score
AACGCTGA	-0.0701
GGGATCAC	-0.137
TAAGCTAA	-0.153
AGCTGCCG	0.289
GGGGTCCA	0.0846
GGTCTGGA	0.0233
CGCAATTC	0.0283
CAGGTATC	0.311
GCCAGCGA	-0.0966
AAAGCCCC	-0.121
GGCAGCTA	0.318
TATCCTGA	0.156
CCTCGAGC	-0.102
GCGGAAGC	0.314
CGGAATTC	0.242
AAAGCCCA	-0.0697
CGGGAAAC	0.191
CCTCTATA	0.266
GCGGGGCC	0.131
GCCAGAAA	0.236
CCGCTTCA	-0.0817
AATAATGA	0.0865
CCATCCAC	-0.0219

Sequence	PBM E-score
AATGCTAA	0.206
AGCACCAC	0.235
CGCGGGGA	0.0382
CGGCACCC	0.381
CTCATTCC	0.0687
ACTGGAAG	0.463
ATCGTGGA	0.148
AGGAAGTC	0.337
ATCAGCGG	0.00888
CGCCTGCA	-0.117
ACGGCATC	0.2
GCTGTAGA	-0.0143
ACTCGCCG	-0.00848
ACGGATGC	0.183
GAGCACCA	0.207
AGGCCTAG	-0.214
CCGGCAAG	-0.101
CGGGCTGC	0.234
TAGGCGCA	0.225
CCGTCCTA	-0.158
CAATCTCC	0.0196
GTTCCAAA	0.302
CAGTGGGC	-0.0102

Sequence	PBM E-score
CCCACAAA	0.305
AGATGCTG	0.282
TACCAGGA	0.19
GGCACCTA	0.281
CTCCAAGA	0.0262
GGGCTCGA	-0.0878
ACACCCTA	-0.021
CGGATTCC	0.463
ACAAGAAA	0.155
CAGGATCA	-0.179
ACGCTTCA	-0.0408
GCGCGCCC	0.0734
AGGGCATC	0.129
CGACCCAC	-0.0741
CAGGGACC	0.0209
GTTCCTTA	0.0517
AGCTTCAT	0.0447
AAGATGCA	0.0396
AAGCATCC	0.404
ACAGCGGT	-0.219
ACGGCTCT	-0.00284
CACAGAGG	-0.185
GGCACCAA	0.335

Sequence	PBM E-score
CGCGAACA	-0.00841
AATGCCCG	-0.207
ACACGAAG	0.238
ATTCAGCC	0.0229
CTACGCAG	0.0122
ATTCCGGA	0.197
AAGATCCT	0.0935
CAGGCGCG	-0.0119
GAGCGTGC	-0.1
TTTCCAAA	0.178
AGGGAAGG	-0.218
GCGCGCCA	0.0132
AATAACGT	0.00611
GACGCTGA	0.301
CCACTTCG	0.0958
CATTAAAA	0.306
AGTAACCG	0.184
AATACTGA	0.0152
CGGGAAGA	0.0397
